The list is not random: actives were taken first. Their share in the collection is about 11%.
PNC inhibitor – perinucleolar compartment assembly inhibition. activity change (PNC), negative = inhibition, % at 10 µM. actives 3.1% (n = 140,000). AID 2417. PC3M PTB-GFP, PNC prevalence imaging, 16 h; hits give low values;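 active = readout at or below -70, meaning at least 70% loss of cells showing the perinucleolar compartment, a nuclear body marking cancer cells; inconclusive = readout between -30 and a set limit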
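PC3M cells stably expressing PTB-GFP, 750–1000 cells/well, treated 16 h at 37 °C with compound (23 nl of library stock), in duplicate. After paraformaldehyde fixation and Hoechst stain, imaged at 20x; PNC prevalence scored by image analysis.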
ALDH1A1 inh – blocks purified human ALDH1A1 activity; P00352; Purified ALDH1A1, NADH fluorescence, propionaldehyde substrate; Potency, µM (doses to about 75.3 µM), actives largely listed as inhibitors; actives 7.3% (n = 220,000)
Target sequence (P00352 whole entry, looked up): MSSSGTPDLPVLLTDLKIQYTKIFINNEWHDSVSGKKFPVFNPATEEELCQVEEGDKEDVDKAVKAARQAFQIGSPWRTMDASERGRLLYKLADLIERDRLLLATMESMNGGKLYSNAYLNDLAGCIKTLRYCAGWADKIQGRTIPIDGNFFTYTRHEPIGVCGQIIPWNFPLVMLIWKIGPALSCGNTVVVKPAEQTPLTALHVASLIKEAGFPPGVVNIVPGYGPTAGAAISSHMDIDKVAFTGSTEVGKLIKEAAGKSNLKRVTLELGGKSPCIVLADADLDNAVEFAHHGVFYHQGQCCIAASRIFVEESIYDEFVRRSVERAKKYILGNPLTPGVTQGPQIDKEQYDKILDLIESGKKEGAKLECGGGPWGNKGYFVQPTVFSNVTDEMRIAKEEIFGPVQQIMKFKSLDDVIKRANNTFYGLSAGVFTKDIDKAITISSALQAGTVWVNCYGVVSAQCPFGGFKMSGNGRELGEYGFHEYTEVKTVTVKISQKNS
HPGD inh – inhibitors of human 15-hydroxyprostaglandin dehydrogenase (HPGD); P15428; purified HPGD, NADH fluorescence kinetic, PGE2 substrate; Potency, µM, hits mostly inhibitors; actives 4.3% (n = 150,000)
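NADH formation kinetics: reaction with 30 uM PGE2 and 1 mM NAD+ (final), 20 nM enzyme, Tris-HCl pH 8 with Tween 20, after 15 min compound preincubation at room temperature. Fluorescence change, last versus first of five reads.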
JMJD2E inh – JMJD2E (human) inhibition. actives 1.6% (n = 230,000). Potency, µM (doses to about 57.1 µM), most hits filed as inhibitors. JMJD2E catalytic domain, FDH-coupled NADH fluorescence (FDH is formaldehyde dehydrogenase). B2RXH2; also: nearly all actives have a fitted effect of over 50% in size
A number is an active result; i = inactive; ? = inconclusive; nt = no result shown; [ ] = remark or other dose. Unless noted, calls follow the shape of the dose curve; as a rule, active = well fitted inhibition curve with a large enough effect (not every such curve was filed as active); inconclusive = small, poorly fitted or top-dose-only effect, or another doubt; inactive = no such curve, though single readings can be large or run the other way.

SMILES	PNC inhibitor	ALDH1A1 inh	HPGD inh	JMJD2E inh
Nn1c(Cc2cccc3ccccc23)nnc1SCc1c(Cl)cccc1Cl	i	?	7.9µM	i
Cc1ccc(/C(O)=C/C(=O)C(=O)NC23CC4CC(CC(C4)C2)C3)cc1	nt	nt	nt	i
Cc1nc(-c2cccc(S(=O)(=O)N3CCOCC3)c2)cs1	i	4.47µM	25.1µM	i
COC(=O)[C@H](CC(C)C)NC(=O)Nc1ccc(S(N)(=O)=O)cc1	nt	nt	nt	i
Cn1ccc(=S)c2ccccc21	nt	7.1µM	nt	?
O=C(c1ccc(S(=O)(=O)Cc2cc(F)ccc2F)c([N+](=O)[O-])c1)N1CCCCC1	i	8.9µM	14µM	i
Cn1c(=O)c2c(nc(CN3CCOCC3)n2CCN2CCOCC2)n(C)c1=O	?	?	i	i
Cc1cc(C)c(NC2=CC(=O)CC(C)(C)C2)c(C#N)c1	?	?	i	i
CCCCC(CC(O)COCC(C)C)C(=O)NNC(=S)Nc1ccccc1 (stereo not given)	?	10µM	i	i
CCOC(=O)c1sc(=S)sc1SCc1cccc(C(F)(F)F)c1	?	?	28µM	i
CN(C)S(=O)(=O)c1cccc(C(=O)N(Cc2ccc(F)cc2)Cc2ccco2)c1	i	25.1µM	i	i
Cc1c(CCOC(=O)c2cc([N+](=O)[O-])cc([N+](=O)[O-])c2)sc[n+]1CC(=O)c1ccc(Br)cc1	nt	2.5µM	nt	?
c1ccc(CSc2nnc(-c3cccs3)o2)cc1	i	i	20µM	i
CCc1ccc(/C=N/n2c(C)cc(C)c(C#N)c2=O)cc1	i	i	i	i
CCOC(=O)c1ccc(N=c2sc(C(=O)OC)cc(=O)n2Cc2ccco2)cc1	?	1.4µM	i	i
CCCS(=O)(=O)O	nt	i[13.5 µM]	i	nt
Cc1cccc(NC(=O)CN2NS(=O)(=O)c3ccccc3C2=O)c1	?	10µM	i	i
COC(=O)c1cc(S(=O)(=O)N2CCC(C)CC2)ccc1F	i	28µM	?	i
COc1ccccc1-c1nnc2sc(-c3cnccn3)nn12	i	?	25µM	i
CSc1ccc(C(=O)C2CCCN(C(=O)c3csc(C(C)=O)c3)C2)cc1 (stereo not given)	nt	2µM	nt	i
Cc1ccc(C(CCNC(C)c2cccs2)c2ccco2)cc1 (stereo not given)	nt	nt	nt	i
CCOCCCNC(=S)N1CCN(CC)CC1	nt	i	nt	?
COc1ccc(NC(=O)COC(=O)Cc2c(F)cccc2Cl)cc1OC	nt	i	nt	i
CCOc1ccc2c(c1)nc(SCC(=O)c1cccs1)n2C	i	?	i	i
Cn1c(N)c(C(=O)NCc2ccccc2)sc1=S	i	20µM	?	i
SMILES	PNC inhibitor	ALDH1A1 inh	HPGD inh	JMJD2E inh
CC1CCCCC1NC(=O)C1CCC(CNc2c(N3CCCCC3)c(=O)c2=O)CC1 (stereo not given)	nt	nt	nt	i
Cc1ccc2[nH]c(=O)c(CN(Cc3ccc4c(c3)OCO4)Cc3nnnn3Cc3ccco3)cc2c1	i	25µM	i	?
COc1ccc(-c2cc(=O)c3ccc(O)cc3o2)cc1	nt	i	i	i
Cc1cnc(CNc2cc(-c3ccccc3C(F)(F)F)ncn2)cn1	nt	i	nt	nt
O=C(CSc1nnc(-c2ccncc2)o1)c1cccc([N+](=O)[O-])c1	nt	14µM	nt	i
O=C1CCCCC2CCCCN12 (stereo not given)	nt	i	i	nt
CC(=O)OCC1OC(Oc2cc(OC(C)=O)c3c(=O)cc(-c4ccc(OC(C)=O)c(OC(C)=O)c4)oc3c2)C(OC(C)=O)C(OC(C)=O)C1OC(C)=O (stereo not given)	nt	i	i	?
Cc1ccc(-c2[nH]nc3c2C(c2cccnc2)C(C#N)=C(N)O3)cc1 (stereo not given)	nt	nt	nt	i
O=C(Nc1ccc(Cl)cc1)NC1CCCCC1Cc1ccco1 (stereo not given)	i	i	i	i
CCN=C(NCC)SC1CC(=O)N(c2ccc(F)cc2)C1=O (stereo not given)	nt	i	nt	i
COc1ccc(N(CC(=O)NCc2ccc(C)cc2)S(=O)(=O)c2c(C)nn(C)c2C)cc1	?	25µM	i	i
CCC(c1nnnn1CCOC)N(Cc1cc2c(C)cc(C)cc2[nH]c1=O)CC1CCCO1 (stereo not given)	i	11.2µM	i	i
O=c1c(-c2ccccc2)nc2cnc(Oc3ccccc3)nc2n1Cc1cccs1	nt	?	i	nt
CCOC(=O)c1oc2ccccc2c1CSc1nnnn1-c1ccccc1	i	6.3µM	i	i
CCn1cc(C(=O)N2CCN(c3ccccc3F)CC2)c(=O)c2ccc(C)nc21	nt	i	nt	i
N#Cc1c(N)sc2c1CCN(CCc1ccccc1)C2	i	?	i	?
O=C(c1cn(-c2ccccc2)nc1-c1cccs1)N1CCN(c2ccccc2)CC1	-83	?	i	i

Screening data (PubChem BioAssay)
